How the values were obtained:
Experiment in all cases: DAPPL (digital affinity profiling via proximity ligation, sequencing); 10 mM Tris-HCl pH 7.5, 50 mM NaCl, 1 mM DTT, 4% glycerol, room temperature, 30 min; GST-TFs on glutathione beads, 16-mer random dsDNA library, 0.1% formaldehyde crosslink after washing; high values mean tight binding
Settings in all cases: protein: recombinant; tags: N-terminal GST; dsDNA, one strand shown
FLI1 = biological target: T1, FLI1 (Homo sapiens, UniProt Q01543 1-452)
T1 sequence: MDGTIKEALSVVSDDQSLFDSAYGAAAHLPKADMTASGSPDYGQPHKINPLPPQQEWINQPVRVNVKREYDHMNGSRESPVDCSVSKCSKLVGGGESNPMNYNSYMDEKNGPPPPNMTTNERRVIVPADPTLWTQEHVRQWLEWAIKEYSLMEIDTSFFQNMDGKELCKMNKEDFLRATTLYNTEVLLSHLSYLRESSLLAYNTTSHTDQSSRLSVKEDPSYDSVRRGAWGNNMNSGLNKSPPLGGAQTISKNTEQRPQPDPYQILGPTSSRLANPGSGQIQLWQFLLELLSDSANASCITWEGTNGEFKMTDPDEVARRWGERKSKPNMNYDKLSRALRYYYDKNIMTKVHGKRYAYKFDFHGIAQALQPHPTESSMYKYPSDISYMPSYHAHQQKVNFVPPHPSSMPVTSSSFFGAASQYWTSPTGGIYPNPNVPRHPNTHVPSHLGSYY
In short: (§1)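 Human transcription factors were made in yeast as GST fusions, captured on glutathione beads and barcoded with DNA. With a tag-only sample included, the pool was incubated with 200 nmole of a random double-stranded 16-mer DNA library in Tris/NaCl/DTT/glycerol buffer at room temperature for 30 min, then crosslinked with 0.1% formaldehyde after washing, ligated by proximity, amplified and sequenced. For binding signal, each hexamer's read frequency for a factor is divided by its frequency for the tag-only sample.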

ELK1 = biological target: T2, ELK1 (Homo sapiens, UniProt P19419 1-428)
T2 sequence: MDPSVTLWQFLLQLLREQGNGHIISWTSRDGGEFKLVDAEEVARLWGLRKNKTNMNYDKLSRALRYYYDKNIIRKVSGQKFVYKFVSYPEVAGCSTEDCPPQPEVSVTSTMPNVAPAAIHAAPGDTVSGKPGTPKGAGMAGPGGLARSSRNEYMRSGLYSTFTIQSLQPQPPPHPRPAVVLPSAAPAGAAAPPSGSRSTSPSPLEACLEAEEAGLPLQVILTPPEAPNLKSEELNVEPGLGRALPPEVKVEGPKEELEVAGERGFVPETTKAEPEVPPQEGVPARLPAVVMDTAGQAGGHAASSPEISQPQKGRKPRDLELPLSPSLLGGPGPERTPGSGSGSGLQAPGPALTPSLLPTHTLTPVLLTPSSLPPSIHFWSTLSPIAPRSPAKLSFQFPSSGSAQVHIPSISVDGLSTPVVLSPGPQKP
In short: as §1

GABPA = biological target: T3, GABPA (Homo sapiens, UniProt Q06546 1-454)
T3 sequence: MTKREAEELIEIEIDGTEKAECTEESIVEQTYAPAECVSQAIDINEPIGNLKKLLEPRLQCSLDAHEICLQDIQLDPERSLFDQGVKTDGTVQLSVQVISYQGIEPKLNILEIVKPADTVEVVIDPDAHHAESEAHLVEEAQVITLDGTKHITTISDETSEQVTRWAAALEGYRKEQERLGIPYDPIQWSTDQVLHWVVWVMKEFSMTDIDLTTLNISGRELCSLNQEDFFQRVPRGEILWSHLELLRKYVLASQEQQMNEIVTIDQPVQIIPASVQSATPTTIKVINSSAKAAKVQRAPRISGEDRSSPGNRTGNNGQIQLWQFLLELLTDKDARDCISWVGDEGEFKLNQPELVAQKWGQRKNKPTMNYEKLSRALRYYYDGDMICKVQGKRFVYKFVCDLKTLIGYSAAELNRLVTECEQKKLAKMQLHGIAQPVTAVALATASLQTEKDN
In short: as §1

ERG = biological target: T4, ERG (Homo sapiens, UniProt P11308 1-479)
T4 sequence: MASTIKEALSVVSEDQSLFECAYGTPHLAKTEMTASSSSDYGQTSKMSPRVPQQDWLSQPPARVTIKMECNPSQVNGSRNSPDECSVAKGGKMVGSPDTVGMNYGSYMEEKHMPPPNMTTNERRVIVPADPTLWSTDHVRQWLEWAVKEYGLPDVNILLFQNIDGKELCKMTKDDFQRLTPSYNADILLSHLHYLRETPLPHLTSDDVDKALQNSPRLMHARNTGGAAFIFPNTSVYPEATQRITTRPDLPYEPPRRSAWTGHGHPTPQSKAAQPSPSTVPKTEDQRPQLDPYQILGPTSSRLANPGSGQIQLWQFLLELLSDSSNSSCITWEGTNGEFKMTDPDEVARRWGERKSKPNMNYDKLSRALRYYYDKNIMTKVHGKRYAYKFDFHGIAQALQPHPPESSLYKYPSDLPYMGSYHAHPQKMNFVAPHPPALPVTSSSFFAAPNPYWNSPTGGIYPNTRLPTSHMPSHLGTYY
In short: as §1

ELF1 = ELF1 (Homo sapiens, UniProt P32519 1-619)
In short: as §1

EHF = biological target: T5, EHF (Homo sapiens, UniProt Q9NZC4 1-300)
T5 sequence: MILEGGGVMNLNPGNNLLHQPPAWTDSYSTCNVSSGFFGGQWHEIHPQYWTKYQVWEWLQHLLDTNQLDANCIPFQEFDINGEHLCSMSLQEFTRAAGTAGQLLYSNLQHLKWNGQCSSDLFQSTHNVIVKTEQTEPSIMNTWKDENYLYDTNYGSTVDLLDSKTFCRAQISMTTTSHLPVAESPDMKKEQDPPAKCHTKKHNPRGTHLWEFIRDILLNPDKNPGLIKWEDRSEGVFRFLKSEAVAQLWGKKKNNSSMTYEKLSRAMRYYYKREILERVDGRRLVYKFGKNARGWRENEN
In short: as §1

SPI1 = SPI1 (Homo sapiens, UniProt P17947 1-270)
In short: as §1

SPIB = SPIB (Homo sapiens, UniProt Q01892 1-262)
In short: as §1

ELK3 = biological target: T6, ELK3 (Homo sapiens, UniProt P41970 1-407)
T6 sequence: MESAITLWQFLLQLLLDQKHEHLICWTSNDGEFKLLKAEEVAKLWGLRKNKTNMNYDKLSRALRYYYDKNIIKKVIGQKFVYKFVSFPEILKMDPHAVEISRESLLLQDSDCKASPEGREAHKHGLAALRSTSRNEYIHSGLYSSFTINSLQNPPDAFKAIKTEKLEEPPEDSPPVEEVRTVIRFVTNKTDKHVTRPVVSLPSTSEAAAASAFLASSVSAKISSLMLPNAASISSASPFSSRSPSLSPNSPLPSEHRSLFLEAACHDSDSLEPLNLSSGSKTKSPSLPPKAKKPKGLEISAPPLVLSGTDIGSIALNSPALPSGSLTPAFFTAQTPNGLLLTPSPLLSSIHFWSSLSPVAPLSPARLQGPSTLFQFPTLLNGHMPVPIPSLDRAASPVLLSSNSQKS
In short: as §1

Chain of SPIB (Q01892 whole entry): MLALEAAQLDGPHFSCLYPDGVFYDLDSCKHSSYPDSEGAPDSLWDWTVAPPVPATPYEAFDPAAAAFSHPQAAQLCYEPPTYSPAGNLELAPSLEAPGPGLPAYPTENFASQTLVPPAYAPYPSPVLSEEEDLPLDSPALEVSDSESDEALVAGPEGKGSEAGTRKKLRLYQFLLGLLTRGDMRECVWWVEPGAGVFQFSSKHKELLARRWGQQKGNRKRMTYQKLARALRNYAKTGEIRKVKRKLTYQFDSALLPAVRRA
Chain of ELF1 (P32519 whole entry): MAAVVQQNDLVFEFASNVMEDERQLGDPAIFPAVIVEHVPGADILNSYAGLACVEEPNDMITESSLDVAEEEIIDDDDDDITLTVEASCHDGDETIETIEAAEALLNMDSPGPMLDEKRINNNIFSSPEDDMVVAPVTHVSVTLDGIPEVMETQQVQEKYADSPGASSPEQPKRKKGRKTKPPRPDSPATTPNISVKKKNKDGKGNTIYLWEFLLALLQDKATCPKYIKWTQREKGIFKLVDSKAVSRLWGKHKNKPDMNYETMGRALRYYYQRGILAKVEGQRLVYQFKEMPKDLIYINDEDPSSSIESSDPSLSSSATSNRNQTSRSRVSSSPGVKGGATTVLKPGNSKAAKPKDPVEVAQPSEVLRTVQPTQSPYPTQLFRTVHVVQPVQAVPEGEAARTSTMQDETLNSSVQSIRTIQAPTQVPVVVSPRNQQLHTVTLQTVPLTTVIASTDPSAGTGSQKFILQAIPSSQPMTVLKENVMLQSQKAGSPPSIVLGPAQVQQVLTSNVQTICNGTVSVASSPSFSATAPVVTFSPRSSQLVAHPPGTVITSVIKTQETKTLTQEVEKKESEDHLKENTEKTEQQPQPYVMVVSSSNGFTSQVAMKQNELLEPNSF

| Sequence | binding signal (FLI1) | binding signal (ELK1) | binding signal (GABPA) | binding signal (ERG) | binding signal (ELF1) | binding signal (EHF) | binding signal (SPI1) | binding signal (SPIB) | binding signal (ELK3) |
| --- | --- | --- | --- | --- | --- | --- | --- | --- | --- |
| ATGTTT | 1.48 fold enrichment (6-mer frequency, TF over GST control) | 1.37 fold enrichment (6-mer frequency, TF over GST control) | 1.36 fold enrichment (6-mer frequency, TF over GST control) | 1.39 fold enrichment (6-mer frequency, TF over GST control) | 1.41 fold enrichment (6-mer frequency, TF over GST control) | 1.41 fold enrichment (6-mer frequency, TF over GST control) | 1.33 fold enrichment (6-mer frequency, TF over GST control) | 1.38 fold enrichment (6-mer frequency, TF over GST control) | 1.43 fold enrichment (6-mer frequency, TF over GST control) |
| TACCTT | 1.36 fold enrichment (6-mer frequency, TF over GST control) | 1.33 fold enrichment (6-mer frequency, TF over GST control) | 1.36 fold enrichment (6-mer frequency, TF over GST control) | 1.42 fold enrichment (6-mer frequency, TF over GST control) | 1.3 fold enrichment (6-mer frequency, TF over GST control) | 1.47 fold enrichment (6-mer frequency, TF over GST control) | 1.33 fold enrichment (6-mer frequency, TF over GST control) | 1.42 fold enrichment (6-mer frequency, TF over GST control) | 1.23 fold enrichment (6-mer frequency, TF over GST control) |
| AAATAA | 1.27 fold enrichment (6-mer frequency, TF over GST control) | 1.32 fold enrichment (6-mer frequency, TF over GST control) | 1.33 fold enrichment (6-mer frequency, TF over GST control) | 1.37 fold enrichment (6-mer frequency, TF over GST control) | 1.33 fold enrichment (6-mer frequency, TF over GST control) | 1.29 fold enrichment (6-mer frequency, TF over GST control) | 1.32 fold enrichment (6-mer frequency, TF over GST control) | 1.39 fold enrichment (6-mer frequency, TF over GST control) | 1.33 fold enrichment (6-mer frequency, TF over GST control) |
| AAGGAT | 1.14 fold enrichment (6-mer frequency, TF over GST control) | 1.19 fold enrichment (6-mer frequency, TF over GST control) | 1.12 fold enrichment (6-mer frequency, TF over GST control) | 1.17 fold enrichment (6-mer frequency, TF over GST control) | 1.22 fold enrichment (6-mer frequency, TF over GST control) | 1.25 fold enrichment (6-mer frequency, TF over GST control) | 1.12 fold enrichment (6-mer frequency, TF over GST control) | 1.19 fold enrichment (6-mer frequency, TF over GST control) | 1.13 fold enrichment (6-mer frequency, TF over GST control) |
| ATATCT | 1.25 fold enrichment (6-mer frequency, TF over GST control) | 1.19 fold enrichment (6-mer frequency, TF over GST control) | 1.26 fold enrichment (6-mer frequency, TF over GST control) | 1.21 fold enrichment (6-mer frequency, TF over GST control) | 1.21 fold enrichment (6-mer frequency, TF over GST control) | 1.17 fold enrichment (6-mer frequency, TF over GST control) | 1.16 fold enrichment (6-mer frequency, TF over GST control) | 1.21 fold enrichment (6-mer frequency, TF over GST control) | 1.15 fold enrichment (6-mer frequency, TF over GST control) |
| TAGTTT | 1.23 fold enrichment (6-mer frequency, TF over GST control) | 1.19 fold enrichment (6-mer frequency, TF over GST control) | 1.25 fold enrichment (6-mer frequency, TF over GST control) | 1.14 fold enrichment (6-mer frequency, TF over GST control) | 1.22 fold enrichment (6-mer frequency, TF over GST control) | 1.21 fold enrichment (6-mer frequency, TF over GST control) | 1.12 fold enrichment (6-mer frequency, TF over GST control) | 1.13 fold enrichment (6-mer frequency, TF over GST control) | 1.23 fold enrichment (6-mer frequency, TF over GST control) |
| CTCGAT | 1.48 fold enrichment (6-mer frequency, TF over GST control) | 1.38 fold enrichment (6-mer frequency, TF over GST control) | 1.32 fold enrichment (6-mer frequency, TF over GST control) | 1.26 fold enrichment (6-mer frequency, TF over GST control) | 1.49 fold enrichment (6-mer frequency, TF over GST control) | 1.27 fold enrichment (6-mer frequency, TF over GST control) | 1.36 fold enrichment (6-mer frequency, TF over GST control) | 1.49 fold enrichment (6-mer frequency, TF over GST control) | 1.18 fold enrichment (6-mer frequency, TF over GST control) |

Source: publication PMC7862700, “An all-to-all approach to the identification of sequence-specific readers for epigenetic DNA modifications on cytosine”
